Experiment in all cases: DAPPL (digital affinity profiling via proximity ligation, sequencing); 10 mM Tris-HCl pH 7.5, 50 mM NaCl, 1 mM DTT, 4% glycerol, room temperature, 30 min; GST-TFs on glutathione beads, 16-mer random dsDNA library, 0.1% formaldehyde crosslink after washing; high values mean tight binding
In one test the target is T1, FEV (Homo sapiens, UniProt Q99581 1-238).
T1 sequence: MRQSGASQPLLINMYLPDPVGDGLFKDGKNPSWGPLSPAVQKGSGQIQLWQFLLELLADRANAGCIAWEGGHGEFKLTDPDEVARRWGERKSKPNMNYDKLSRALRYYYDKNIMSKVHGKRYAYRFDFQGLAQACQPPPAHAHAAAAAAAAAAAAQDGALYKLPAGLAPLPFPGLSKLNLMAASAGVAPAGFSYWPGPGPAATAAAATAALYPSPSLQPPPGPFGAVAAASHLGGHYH
The settings on record: protein: recombinant; tags: N-terminal GST; dsDNA, one strand shown. Put shortly:
(§1)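 Pools were built from human transcription factors expressed in yeast as GST fusions, captured on glutathione beads and DNA-barcoded, along with a tag-only sample. Incubation with 200 nmole of a 16-mer random double-stranded DNA library lasted 30 min at room temperature in Tris/NaCl/DTT/glycerol buffer, and was followed by washing, 0.1% formaldehyde crosslinking, proximity ligation, PCR amplification and Illumina NextSeq500 sequencing. Binding signal is the quotient of each hexamer's read frequency for a factor and its frequency for the tag-only sample.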

For the next test, the target named is ETV5 (Homo sapiens, UniProt P41161 1-510). Conditions: protein: recombinant; tags: N-terminal GST; dsDNA, one strand shown. A digest of the protocol:
as §1

Another test has as its target HSF1 (Homo sapiens, UniProt Q00613 1-529). Conditions: protein: recombinant; tags: N-terminal GST; chain copies: 3; dsDNA, one strand shown. A digest of the protocol:
as §1

The target in the next test is T2, SPIC (Homo sapiens, UniProt Q8N5J4 1-248).
T2 sequence: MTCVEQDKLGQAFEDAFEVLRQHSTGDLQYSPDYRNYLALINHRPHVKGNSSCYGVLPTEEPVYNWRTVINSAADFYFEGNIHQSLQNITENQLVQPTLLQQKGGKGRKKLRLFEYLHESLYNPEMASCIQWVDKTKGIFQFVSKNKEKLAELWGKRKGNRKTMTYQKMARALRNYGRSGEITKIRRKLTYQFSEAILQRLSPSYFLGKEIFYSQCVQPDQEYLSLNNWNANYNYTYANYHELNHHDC
The settings on record: protein: recombinant; tags: N-terminal GST; dsDNA, one strand shown. Put shortly: as §1

The next test has as its target ELF4 (Homo sapiens, UniProt Q99607 1-663). Conditions: protein: recombinant; tags: N-terminal GST; dsDNA, one strand shown. Put shortly: as §1
The next test concerns the target T3, ELK4 (Homo sapiens, UniProt P28324-2 1-405).
T3 sequence: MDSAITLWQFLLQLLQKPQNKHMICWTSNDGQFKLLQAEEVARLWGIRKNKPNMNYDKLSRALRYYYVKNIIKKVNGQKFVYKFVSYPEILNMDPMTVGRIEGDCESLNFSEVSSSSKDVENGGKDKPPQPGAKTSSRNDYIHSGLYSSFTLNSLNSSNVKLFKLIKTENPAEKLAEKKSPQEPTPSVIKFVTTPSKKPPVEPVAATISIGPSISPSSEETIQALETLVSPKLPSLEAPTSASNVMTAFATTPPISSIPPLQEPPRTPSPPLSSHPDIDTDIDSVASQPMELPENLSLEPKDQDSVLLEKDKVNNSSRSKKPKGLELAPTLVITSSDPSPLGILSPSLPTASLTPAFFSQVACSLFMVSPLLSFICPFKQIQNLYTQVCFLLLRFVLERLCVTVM
The settings on record: protein: recombinant; tags: N-terminal GST; dsDNA, one strand shown. Put shortly:
as §1

A further test addresses T4, ETV2 (Homo sapiens, UniProt O00321 1-342).
T4 sequence: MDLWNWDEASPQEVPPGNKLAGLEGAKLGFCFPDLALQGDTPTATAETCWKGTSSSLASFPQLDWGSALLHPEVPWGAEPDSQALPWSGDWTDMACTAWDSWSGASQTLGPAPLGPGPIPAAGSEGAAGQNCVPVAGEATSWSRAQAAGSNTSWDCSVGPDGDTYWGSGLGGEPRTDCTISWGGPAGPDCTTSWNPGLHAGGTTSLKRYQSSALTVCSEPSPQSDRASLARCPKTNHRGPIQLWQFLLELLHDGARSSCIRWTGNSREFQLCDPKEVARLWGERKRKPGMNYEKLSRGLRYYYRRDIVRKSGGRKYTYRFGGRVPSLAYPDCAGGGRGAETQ
The settings on record: protein: recombinant; tags: N-terminal GST; dsDNA, one strand shown. Put shortly:
as §1

The next test addresses T5, ELF3 (Homo sapiens, UniProt P78545 1-371).
T5 sequence: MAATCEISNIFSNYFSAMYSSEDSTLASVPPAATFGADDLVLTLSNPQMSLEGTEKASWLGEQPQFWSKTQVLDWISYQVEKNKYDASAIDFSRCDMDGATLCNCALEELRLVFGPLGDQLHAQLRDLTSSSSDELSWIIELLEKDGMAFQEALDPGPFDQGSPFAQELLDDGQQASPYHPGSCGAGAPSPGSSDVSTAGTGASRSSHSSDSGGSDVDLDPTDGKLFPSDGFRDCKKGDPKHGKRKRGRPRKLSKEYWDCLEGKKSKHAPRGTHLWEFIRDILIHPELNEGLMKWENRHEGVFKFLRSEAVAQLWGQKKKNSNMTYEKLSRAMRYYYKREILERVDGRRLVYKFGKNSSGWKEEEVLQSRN
The settings on record: protein: recombinant; tags: N-terminal GST; dsDNA, one strand shown. A digest of the protocol: as §1

The next test has as its target CRX (Homo sapiens, UniProt O43186 1-299). The settings on record: protein: recombinant; tags: N-terminal GST; dsDNA, one strand shown. A digest of the protocol: as §1
Another test deals with ETV1 (Homo sapiens, UniProt P50549 1-477). The settings on record: protein: recombinant; tags: N-terminal GST; dsDNA, one strand shown. Put shortly: as §1
Sequence of ETV1 (P50549 whole entry): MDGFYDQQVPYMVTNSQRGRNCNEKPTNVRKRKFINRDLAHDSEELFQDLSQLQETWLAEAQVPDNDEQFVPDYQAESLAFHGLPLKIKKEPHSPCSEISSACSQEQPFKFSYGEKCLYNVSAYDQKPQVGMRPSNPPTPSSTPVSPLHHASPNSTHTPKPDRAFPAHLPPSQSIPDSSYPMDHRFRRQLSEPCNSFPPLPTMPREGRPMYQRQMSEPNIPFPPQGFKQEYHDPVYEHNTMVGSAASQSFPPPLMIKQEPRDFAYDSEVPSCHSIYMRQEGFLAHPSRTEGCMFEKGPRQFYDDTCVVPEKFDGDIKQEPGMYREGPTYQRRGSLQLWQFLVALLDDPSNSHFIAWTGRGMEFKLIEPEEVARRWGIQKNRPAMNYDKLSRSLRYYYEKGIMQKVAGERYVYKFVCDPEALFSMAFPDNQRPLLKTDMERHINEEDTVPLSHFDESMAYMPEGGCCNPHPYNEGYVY

Sequence of HSF1 (Q00613 whole entry): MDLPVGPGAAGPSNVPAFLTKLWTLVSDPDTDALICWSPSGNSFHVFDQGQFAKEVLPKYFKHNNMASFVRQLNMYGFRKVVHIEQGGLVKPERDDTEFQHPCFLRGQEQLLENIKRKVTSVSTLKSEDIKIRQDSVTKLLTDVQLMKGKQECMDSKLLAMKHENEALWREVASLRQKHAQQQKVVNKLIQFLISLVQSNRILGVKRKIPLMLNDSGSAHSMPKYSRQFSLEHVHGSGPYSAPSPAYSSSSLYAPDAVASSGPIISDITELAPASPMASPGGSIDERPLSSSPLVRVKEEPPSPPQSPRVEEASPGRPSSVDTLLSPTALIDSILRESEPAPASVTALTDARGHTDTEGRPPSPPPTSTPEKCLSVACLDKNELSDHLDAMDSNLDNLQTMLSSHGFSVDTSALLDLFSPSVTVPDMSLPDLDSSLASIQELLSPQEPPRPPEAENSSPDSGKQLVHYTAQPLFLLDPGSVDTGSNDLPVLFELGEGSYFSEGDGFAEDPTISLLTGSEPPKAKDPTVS
Sequence of CRX (O43186 whole entry): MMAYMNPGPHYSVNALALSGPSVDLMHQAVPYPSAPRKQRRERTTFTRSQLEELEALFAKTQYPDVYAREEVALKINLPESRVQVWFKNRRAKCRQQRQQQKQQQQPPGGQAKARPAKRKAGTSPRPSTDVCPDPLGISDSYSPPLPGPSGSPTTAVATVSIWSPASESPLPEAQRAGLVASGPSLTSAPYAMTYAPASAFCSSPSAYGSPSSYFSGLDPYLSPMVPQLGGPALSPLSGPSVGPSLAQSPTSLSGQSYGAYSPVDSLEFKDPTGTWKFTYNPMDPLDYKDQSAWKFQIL
Sequence of ETV5 (P41161 whole entry): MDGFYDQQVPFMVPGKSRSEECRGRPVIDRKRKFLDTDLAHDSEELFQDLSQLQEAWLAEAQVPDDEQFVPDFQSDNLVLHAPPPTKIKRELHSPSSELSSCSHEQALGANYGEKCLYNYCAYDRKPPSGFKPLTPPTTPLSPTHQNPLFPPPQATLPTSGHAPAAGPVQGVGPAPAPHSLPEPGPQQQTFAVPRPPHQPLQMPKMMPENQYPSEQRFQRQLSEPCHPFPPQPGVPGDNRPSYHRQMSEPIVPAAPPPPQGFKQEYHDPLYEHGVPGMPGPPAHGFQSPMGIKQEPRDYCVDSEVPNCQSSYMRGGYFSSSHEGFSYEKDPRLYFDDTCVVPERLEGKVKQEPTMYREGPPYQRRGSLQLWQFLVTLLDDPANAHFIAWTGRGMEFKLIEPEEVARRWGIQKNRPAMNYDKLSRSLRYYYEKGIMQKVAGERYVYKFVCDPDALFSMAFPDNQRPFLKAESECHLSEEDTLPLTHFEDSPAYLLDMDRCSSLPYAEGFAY
Sequence of ELF4 (Q99607 whole entry): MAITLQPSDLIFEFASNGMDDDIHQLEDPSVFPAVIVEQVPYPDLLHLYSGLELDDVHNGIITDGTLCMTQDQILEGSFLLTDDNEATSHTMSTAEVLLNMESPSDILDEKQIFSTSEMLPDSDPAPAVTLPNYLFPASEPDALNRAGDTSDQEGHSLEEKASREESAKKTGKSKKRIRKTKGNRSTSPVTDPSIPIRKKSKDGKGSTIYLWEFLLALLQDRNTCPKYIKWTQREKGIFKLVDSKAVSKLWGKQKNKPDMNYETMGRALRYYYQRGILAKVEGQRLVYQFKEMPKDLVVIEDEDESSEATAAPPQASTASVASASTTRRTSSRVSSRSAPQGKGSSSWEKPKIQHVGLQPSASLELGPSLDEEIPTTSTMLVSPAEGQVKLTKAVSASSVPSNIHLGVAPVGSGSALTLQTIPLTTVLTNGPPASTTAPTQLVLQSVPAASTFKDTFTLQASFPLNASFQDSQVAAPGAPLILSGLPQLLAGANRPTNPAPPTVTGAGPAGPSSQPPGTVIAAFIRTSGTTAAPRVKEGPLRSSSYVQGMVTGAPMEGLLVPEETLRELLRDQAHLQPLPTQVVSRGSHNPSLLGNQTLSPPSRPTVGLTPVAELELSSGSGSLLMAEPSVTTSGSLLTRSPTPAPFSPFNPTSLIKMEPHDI

CTGTTA: the binding signal with FEV was 1.25 fold enrichment (6-mer frequency, TF over GST control); with ETV5, 1.2 fold enrichment (6-mer frequency, TF over GST control); with HSF1 it was 1.16 fold enrichment (6-mer frequency, TF over GST control); with SPIC, 1.28 fold enrichment (6-mer frequency, TF over GST control); with ELF4, 1.37 fold enrichment (6-mer frequency, TF over GST control); with ELK4, 1.4 fold enrichment (6-mer frequency, TF over GST control). The binding signal in the test with ETV2 was 1.35 fold enrichment (6-mer frequency, TF over GST control); with ELF3, 1.32 fold enrichment (6-mer frequency, TF over GST control); with CRX, 1.16 fold enrichment (6-mer frequency, TF over GST control); in the test with ETV1, 1.23 fold enrichment (6-mer frequency, TF over GST control).

GCCTTA: the binding signal was 1.11 fold enrichment (6-mer frequency, TF over GST control) with FEV; 1.13 fold enrichment (6-mer frequency, TF over GST control) with ETV5; 1.3 fold enrichment (6-mer frequency, TF over GST control) with HSF1; 1.07 fold enrichment (6-mer frequency, TF over GST control) with SPIC; 1.3 fold enrichment (6-mer frequency, TF over GST control) with ELF4; 1.1 fold enrichment (6-mer frequency, TF over GST control) with ELK4. Besides, the binding signal was 1.1 fold enrichment (6-mer frequency, TF over GST control) with ETV2; 1.24 fold enrichment (6-mer frequency, TF over GST control) with ELF3; 1.64 fold enrichment (6-mer frequency, TF over GST control) with CRX; 1.14 fold enrichment (6-mer frequency, TF over GST control) in the test with ETV1.

Consider ATGACG, for which the binding signal with FEV is 1.32 fold enrichment (6-mer frequency, TF over GST control); with ETV5 it was 1.4 fold enrichment (6-mer frequency, TF over GST control); with HSF1, 1.13 fold enrichment (6-mer frequency, TF over GST control); with SPIC, 1.18 fold enrichment (6-mer frequency, TF over GST control); with ELF4, 1.39 fold enrichment (6-mer frequency, TF over GST control); in the test with ELK4, 1.47 fold enrichment (6-mer frequency, TF over GST control). Further, the binding signal with ETV2 is 1.25 fold enrichment (6-mer frequency, TF over GST control); with ELF3, 1.3 fold enrichment (6-mer frequency, TF over GST control); with CRX it was 1.11 fold enrichment (6-mer frequency, TF over GST control); with ETV1, 1.3 fold enrichment (6-mer frequency, TF over GST control).

Regarding CCCGCT, the binding signal was 1.35 fold enrichment (6-mer frequency, TF over GST control) with FEV; 1.32 fold enrichment (6-mer frequency, TF over GST control) in the test with ETV5; 1.26 fold enrichment (6-mer frequency, TF over GST control) with HSF1; 1.25 fold enrichment (6-mer frequency, TF over GST control) in the test with SPIC; 1.49 fold enrichment (6-mer frequency, TF over GST control) in the test with ELF4; 1.62 fold enrichment (6-mer frequency, TF over GST control) with ELK4. Besides, the binding signal is 1.16 fold enrichment (6-mer frequency, TF over GST control) in the test with ETV2; 1.32 fold enrichment (6-mer frequency, TF over GST control) with ELF3; 1.25 fold enrichment (6-mer frequency, TF over GST control) in the test with CRX; 1.44 fold enrichment (6-mer frequency, TF over GST control) with ETV1.

Consider GTATCC, for which the binding signal with FEV was 2.08 fold enrichment (6-mer frequency, TF over GST control); with ETV5, 2.05 fold enrichment (6-mer frequency, TF over GST control); with HSF1, 1.14 fold enrichment (6-mer frequency, TF over GST control); in the test with SPIC, 1.96 fold enrichment (6-mer frequency, TF over GST control); with ELF4, 1.85 fold enrichment (6-mer frequency, TF over GST control); in the test with ELK4, 1.74 fold enrichment (6-mer frequency, TF over GST control). Further, the binding signal was 1.78 fold enrichment (6-mer frequency, TF over GST control) with ETV2; 1.69 fold enrichment (6-mer frequency, TF over GST control) with ELF3; 1.22 fold enrichment (6-mer frequency, TF over GST control) in the test with CRX; 1.86 fold enrichment (6-mer frequency, TF over GST control) in the test with ETV1.

For CTAAGA, the binding signal with FEV is 1.08 fold enrichment (6-mer frequency, TF over GST control); with ETV5, 1.24 fold enrichment (6-mer frequency, TF over GST control); with HSF1, 1.64 fold enrichment (6-mer frequency, TF over GST control); with SPIC it was 1.18 fold enrichment (6-mer frequency, TF over GST control); in the test with ELF4, 1.27 fold enrichment (6-mer frequency, TF over GST control); with ELK4 it was 1.16 fold enrichment (6-mer frequency, TF over GST control). Besides, the binding signal is 1.2 fold enrichment (6-mer frequency, TF over GST control) with ETV2; 1.24 fold enrichment (6-mer frequency, TF over GST control) with ELF3; 2.05 fold enrichment (6-mer frequency, TF over GST control) with CRX; 1.22 fold enrichment (6-mer frequency, TF over GST control) in the test with ETV1.

Consider ATATGC, for which the binding signal is 1.11 fold enrichment (6-mer frequency, TF over GST control) with FEV; 1.15 fold enrichment (6-mer frequency, TF over GST control) with ETV5; 1.01 fold enrichment (6-mer frequency, TF over GST control) in the test with HSF1; 1.4 fold enrichment (6-mer frequency, TF over GST control) with SPIC; 1.1 fold enrichment (6-mer frequency, TF over GST control) with ELF4; 1.28 fold enrichment (6-mer frequency, TF over GST control) with ELK4. The binding signal with ETV2 was 1.06 fold enrichment (6-mer frequency, TF over GST control); with ELF3, 1.09 fold enrichment (6-mer frequency, TF over GST control); with CRX it was 1.01 fold enrichment (6-mer frequency, TF over GST control); with ETV1, 1.11 fold enrichment (6-mer frequency, TF over GST control).

Values taken from PMC7862700, “An all-to-all approach to the identification of sequence-specific readers for epigenetic DNA modifications on cytosine”.
